Experimental findings from PubChem BioAssay (Tox21) are described below.

A number with no mark means an inactive call. Results filed as inconclusive are left out. Activity calls are given as the source filed them. Unless noted, calls follow the shape of the dose curve; as a rule, active = well fitted curve in the direction sought with a large enough effect in the repeat runs; inconclusive = weak or mixed curves; inactive = no such curve, though single readings can be large; an effect the other way counts as inactive or inconclusive.

Test [1] addresses Nuclear receptor subfamily 1 group I member 3 (Homo sapiens) (UniProt Q14994). Kind of test: qHTS assay to identify small molecule antagonists of the constitutive androstane receptor (CAR) signaling pathway (AID 1224838).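 Also: HepG2 cells stably expressing hCAR with CYP2B6 luciferase reporter stimulated by CITCO; % is scaled to controls: 0 for no effect and ±100 for the full control effect; nearly all actives have a fitted effect of over 40% in size.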 The essentials:
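HepG2-CYP2B6-hCAR cells; 4 h pre-incubation; cpd (15 conc) + CITCO 50 nM final; 24 h, 37 C/5% CO2; ONE-Glo, luminescence.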
On the technique in general: qHTS replaces the single test concentration by a dilution series.

For test [2] the target is unchanged. Kind of test: qHTS assay to identify small molecule agonists of the constitutive androstane receptor (CAR) signaling pathway (AID 1224839). Also: nearly all actives have a fitted effect of over 15% in size. Also: potency is read from the fitted curve at half-maximal effect.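 As to activation: HepG2 cells stably carrying human CAR and a CYP2B6 luciferase reporter; % is scaled to controls: 0 for no effect and ±100 for the full control effect.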 In a few lines:
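Cells were plated and incubated 4 hrs, then dosed with compounds at 15 concentrations. PK11195 was added to 0.75 uM final. After 24 hrs at 37 C, luciferase luminescence was measured.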

A short description of test [3]: qHTS assay to identify small molecule antagonists of the estrogen related receptor signaling pathway with the pleiotropic PPARgamma coactivator (PGC) from Tox21 10K library - cell viability counter screen (AID 1224840; active = well fitted cell-killing curve with a large enough effect in the repeat runs, not every such curve was filed as active; also: nearly all actives have a fitted effect of over 40% in size; also: potency is read from the fitted curve at half-maximal effect). The essentials: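 PGC/ERR cells, 2,000/well; 6 h pre-incubation 37 C/5% CO2; cpd in DMSO via pin tool; 17.5 h 37 C; CellTiter-Fluor, 30 min; fluorescence.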

Test [4] can be described thus: qHTS assay to identify small molecule antagonists of the estrogen related receptor signaling pathway with the pleiotropic PPARgamma coactivator (PGC) from Tox21 10K library (AID 1224841; call rule not given here; also: potency is read from the fitted curve at half-maximal effect; actives are mostly falling curves and most rising ones were filed inactive; nearly all actives have a fitted effect of over 50% in size). In a few lines: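 PGC/ERR cell line, 2,000 cells/well; 6 h pre-incubation 37 C/5% CO2; compounds (DMSO) pinned in; 18 h, 37 C; One-Glo, 30 min RT; luminescence.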
The nature of test [5]: qHTS assay to identify small molecule agonists of the estrogen related receptor signaling pathway with the pleiotropic PPARgamma coactivator (PGC) from Tox21 10K library (AID 1224842). Also: % is scaled to controls: 0 for no effect and ±100 for the full control effect; nearly all actives have a fitted effect of over 15% in size. In a few lines: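 Luminescence from One-Glo (30 min, room temperature) measured after PGC/ERR cells had 18 h at 37 C with pinned compound (23 nL in DMSO). Cells had been seeded at 2,000 per well and pre-incubated 6 h.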

The nature of test [6]: qHTS assay to identify small molecule agonists of the hypoxia (HIF-1) signaling pathway - cell viability counter screen (AID 1224844; calls by dose curve; also: nearly all actives have a fitted effect of over 50% in size; also: potency is read from the fitted curve at half-maximal effect). The essentials: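 ME-180 HRE-bla cells, 2,000/well, 0.5% dialyzed FBS; 5 hr settle, 17 hr compound at 37C/5% CO2; CCF4-AM reporter read first, then CellTiter-Glo luminescence after 30 min RT.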
Test [7] can be described thus: qHTS assay to identify small molecule agonists of H2AX - cell viability counter screen (AID 1224847; calls by dose curve; also: nearly all actives have a fitted effect of over 30% in size; also: potency is read from the fitted curve at half-maximal effect). The essentials: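 Cytotoxicity counter screen in wild-type CHO-K1 cells: a 3 hr compound treatment at 37C across 15 concentrations, followed by CellTiter-Glo luminescence to gauge viable cells.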
Test [8] can be described thus: qHTS assay to identify small molecule antagonists of the estrogen related receptor (ERR) signaling pathway from Tox21 library (AID 1224848). Also: potency is read from the fitted curve at half-maximal effect; nearly all actives have a fitted effect of over 50% in size. In a few lines: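 Antagonist-mode screen of the Tox21 10K library in an NTP-provided ERR reporter cell line; 18 h compound exposure at 37 C, luminescence measured with ONE-Glo.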
Test [9] in a line: qHTS assay to identify small molecule agonists of the estrogen related receptor (ERR) signaling pathway from Tox21 library (AID 1224849; calls by dose curve; also: % is scaled to controls: 0 for no effect and ±100 for the full control effect; nearly all actives have a fitted effect of over 15% in size). Particulars: ERR reporter cell line, ONE-Glo luciferase, 18 h; at 92.4 µM (top of the series) unless noted. In a few lines:
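ERR cells, 6 h pre-incubation 37 C/5% CO2; cpd in DMSO pinned; 18 h 37 C; ONE-Glo added, 30 min RT; luminescence read. Agonist mode, qHTS.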

A short description of test [10]: qHTS RealTime-Glo MT Cell Viability Assay in HepG2 cells - 24 hour (AID 1224867). Also: nearly all actives have a fitted effect of over 50% in size. Also: potency is read from the fitted curve at half-maximal effect. In a few lines:
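HepG2 suspension premixed with RealTime-Glo reagents is plated at 600 cells per well and left 5 h at 37 C/5% CO2. Compounds in DMSO then go in, and bioluminescence reflecting viable cell number is recorded over 40 h.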

Test [11] is described as follows: qHTS RealTime-Glo MT Cell Viability Assay in HEK293 cells - 32 hour (AID 1224868). Also: nearly all actives have a fitted effect of over 50% in size. Also: potency is read from the fitted curve at half-maximal effect. In a few lines: (§1)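 Reads taken at 0, 8, 16, 24, 32 and 40 h from the same wells. HEK293 cells (600/well) carried RealTime-Glo reagents from seeding, with compound added after a 5 h settle at 37 C.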
Test [12] can be described thus: A CellTox Green Cytotoxicity Assay to monitor cytotoxicity in HEK293 cells - 0 hour (AID 1224869). In a few lines: (§2)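 Nonlytic real-time cytotoxicity: HEK293 + CellTox Green reagent plated, 5 h preincubation, pintool compound addition (23 nL in DMSO), 37 C for 40 h, fluorescence measured at successive time points.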
Test [13] can be described thus: A CellTox Green Cytotoxicity Assay to monitor cytotoxicity in HEK293 cells - 40 hour (AID 1224871). Also: nearly all actives have a fitted effect of over 45% in size. Also: potency is read from the fitted curve at half-maximal effect. The essentials: as §2
Test [14] in a line: qHTS RealTime-Glo MT Cell Viability Assay in HEK293 cells - 16 hour (AID 1224872). Also: nearly all actives have a fitted effect of over 50% in size. Also: potency is read from the fitted curve at half-maximal effect. The essentials:
as §1

Test [15] can be described thus: qHTS assay to identify small molecule antagonists of the constitutive androstane receptor (CAR) signaling pathway - cell viability counter screen (AID 1224837). Also: potency is read from the fitted curve at half-maximal effect; nearly all actives have a fitted effect of over 45% in size. In a few lines:
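HepG2-CYP2B6-hCAR cells, 2500/well, 4 hr pre-incubation; compound titration, 15 conc.; CITCO 50 nM final; 23 hr, 37 C/5% CO2; CellTiter-Fluor, fluorescence intensity.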

Test [16] has as its target Thyrotropin receptor (Homo sapiens) (UniProt P16473). As to the kind of experiment: qHTS assay to identify small molecule agonists of the thyroid stimulating hormone receptor (TSHR) signaling pathway (AID 1224843; calls by dose curve; also: nearly all actives have a fitted effect of over 45% in size; also: potency is read from the fitted curve at half-maximal effect; as to activation: % is scaled to controls: 0 for no effect and ±100 for the full control effect). The essentials: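 Screening of the Tox21 10K collection used HEK293 cells engineered with TSHR at 800 cells per well. After a 30-min room-temperature compound exposure, HTRF cAMP reagents were added and fluorescence recorded 1 h later.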

The nature of test [17]: qHTS assay to identify small molecule agonists of the hypoxia (HIF-1) signaling pathway (AID 1224846; active = well fitted activation curve with a large enough effect in the signal ratio in the repeat runs, not every such curve was filed as active; the % refers to the signal ratio; also: % is scaled to controls: 0 for no effect and ±100 for the full control effect). The essentials: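 Cell line: CellSensor HRE-bla ME-180; 2,000 cells/well; 0.5% dialyzed FBS; 5 h preincubation; DMSO compound pin transfer; 17 h, 37C, 5% CO2; CCF4-AM added; bla FRET signal scored for activation.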
The nature of test [18]: qHTS RealTime-Glo MT Cell Viability Assay in HepG2 cells - 40 hour (AID 1224870). Also: nearly all actives have a fitted effect of over 50% in size. Also: potency is read from the fitted curve at half-maximal effect. In a few lines: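 Real-time viability: cells seeded at 600 per well together with NanoLuc and cell-permeant prosubstrate, compounds added after 5 h incubation. Luminescence tracked at 0, 8, 16, 24, 32 and 40 h of exposure.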
The nature of test [19]: qHTS assay to identify small molecule agonists of H2AX (AID 1224845; active = well fitted activation curve with a large enough effect in the signal ratio in the repeat runs, not every such curve was filed as active; the % refers to the signal ratio; also: % is scaled to controls: 0 for no effect and ±100 for the full control effect). In a few lines:
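Phospho-H2AX Ser139 measured by HTRF (ex 320 nm; em 665 and 620 nm) after 24 hr antibody incubation. Compounds, 15 concentrations, 0.76% DMSO, were applied to CHO-K1 cells for 3hr at 37C before lysis.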

Sequence of Thyrotropin receptor (Homo sapiens) (P16473 whole entry, looked up): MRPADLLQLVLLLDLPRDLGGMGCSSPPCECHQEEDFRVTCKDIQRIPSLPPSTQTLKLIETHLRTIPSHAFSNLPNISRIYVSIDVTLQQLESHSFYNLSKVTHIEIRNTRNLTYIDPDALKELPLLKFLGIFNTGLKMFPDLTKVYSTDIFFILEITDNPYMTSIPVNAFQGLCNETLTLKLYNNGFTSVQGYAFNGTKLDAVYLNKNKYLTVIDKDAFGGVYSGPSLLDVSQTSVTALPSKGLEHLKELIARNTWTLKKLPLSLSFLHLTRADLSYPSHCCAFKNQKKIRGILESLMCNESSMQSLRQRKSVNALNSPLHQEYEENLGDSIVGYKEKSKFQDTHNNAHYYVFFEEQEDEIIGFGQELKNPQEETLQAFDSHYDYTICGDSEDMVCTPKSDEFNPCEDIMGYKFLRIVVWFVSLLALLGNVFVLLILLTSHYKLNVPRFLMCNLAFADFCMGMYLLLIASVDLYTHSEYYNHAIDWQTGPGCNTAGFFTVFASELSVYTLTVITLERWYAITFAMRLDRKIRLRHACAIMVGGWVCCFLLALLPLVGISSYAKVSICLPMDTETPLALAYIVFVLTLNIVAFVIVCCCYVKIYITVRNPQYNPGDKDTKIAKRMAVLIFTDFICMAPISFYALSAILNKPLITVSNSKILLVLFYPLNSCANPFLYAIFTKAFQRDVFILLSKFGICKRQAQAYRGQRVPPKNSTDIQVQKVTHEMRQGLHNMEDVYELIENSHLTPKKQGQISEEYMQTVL
Sequence of Nuclear receptor subfamily 1 group I member 3 (Homo sapiens) (Q14994 whole entry, looked up): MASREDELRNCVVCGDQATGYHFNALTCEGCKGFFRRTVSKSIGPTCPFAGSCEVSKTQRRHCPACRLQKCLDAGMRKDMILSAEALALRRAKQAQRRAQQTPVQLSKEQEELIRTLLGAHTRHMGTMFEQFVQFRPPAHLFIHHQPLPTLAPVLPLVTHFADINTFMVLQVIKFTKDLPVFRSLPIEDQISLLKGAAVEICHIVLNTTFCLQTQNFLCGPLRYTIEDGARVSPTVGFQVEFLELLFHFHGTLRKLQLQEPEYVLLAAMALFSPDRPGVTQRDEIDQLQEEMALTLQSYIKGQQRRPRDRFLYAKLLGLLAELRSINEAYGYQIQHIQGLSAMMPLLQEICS

With `Cc1cc(Nc2ccc(O)cc2)ccc1N`, the Potency entry in test [1], in test [2], in test [5] and in test [12] was “inactive” throughout. The Potency in test [3] was 24.2 µM (active); in test [4], 15.3 µM (active); in [6] it was 24.4 µM (active); in test [7], 89.4 µM (active); in test [8] it was 19.2 µM (active); in [10] it was 48.8 µM (active). Besides, the Potency was 19.4 µM (active) in [11], 24.4 µM (active) in [13] and 24.4 µM (active) in test [14]. The activity change, positive = activation in test [9] was -47.7%.
In the case of `CCCCCCCCCCOCC(O)CN` (configuration not stated), the Potency in test [15] was 29.8 µM (active); in test [16], 21.1 µM (active); in test [7], 55.2 µM (active); in test [10], 15.1 µM (active); in test [11] it was 23.9 µM (active); in test [18], 15.1 µM (active). In addition, the values for the Potency in test [13] and in [14] were 26.8 µM (active) and 23.9 µM (active), respectively. Also, the Potency entry in [5], in test [6] and in test [12] was “inactive” in each case. Moreover, the result in [17] was inactive. The activity change, positive = activation in test [9] was -64% [at 42.5 µM].
Turning to `CN(C)CCCN1c2ccccc2Sc2ccc(C(F)(F)F)cc21`, the Potency entry in test [16], in [6], in [7] and in test [12] was “inactive” throughout. Moreover, the Potency in [11] is 21.3 µM (active); in test [13], 26.8 µM (active); in test [14] it was 19 µM (active).
On to `Cc1c(-c2ccc(O)cc2)n(Cc2ccc(OCCN3CCCCCC3)cc2)c2ccc(O)cc12`, for which the Potency in test [10] is 15.1 µM (active); in [18], 9.52 µM (active); in test [13] it was 16.9 µM (active); in [14], 2.68 µM (active). In test [12], the Potency result is “inactive”.
In the case of `Cc1cc2c(C(C)C)c(O)c(O)c(C=O)c2c(O)c1-c1c(C)cc2c(C(C)C)c(O)c(O)c(C=O)c2c1O`, the Potency result in [2], in [5], in [16] and in [12] was “inactive” in each case. The Potency is 26.6 µM (active) in test [3]; 11.9 µM (active) in test [4]; 7.5 µM (active) in test [8]; 12 µM (active) in test [11]; 26.8 µM (active) in test [18]; 19 µM (active) in test [13]. Besides, the Potency in test [14] is 19 µM (active). The activity change, positive = activation in test [9] was -47.3% [at 42.5 µM].
Turning to `COc1ccccc1OCCNCC(O)COc1cccc2[nH]c3ccccc3c12` (configuration not stated), the Potency result in test [1], in test [2], in [5], in test [19] and in test [12] was “inactive” throughout. The Potency in test [4] was 13.3 µM (active); in test [7], 49.2 µM (active); in test [8], 26.6 µM (active); in [10] it was 21.3 µM (active); in [11], 16.9 µM (active); in test [18], 23.9 µM (active). In addition, the Potency in test [14] was 16.9 µM (active). The outcome in test [17] was inactive. For the same molecule, the activity change, positive = activation in [9] was -52.7% [at 42.5 µM].
On to `CN(C)CCOC(c1ccccc1)c1ccccc1` (tested in a mixture with another compound), for which the Potency entry in test [3], in test [7], in test [10], in test [18], in [13] and in [14] was “inactive” in each case.
Regarding `CN(C)c1ccc(N=Nc2ccccc2C(=O)O)cc1`, the Potency entry in [1], in test [11], in test [12] and in test [14] was “inactive” each time. The Potency in test [2] was 10.9 µM (active); in test [3], 27.3 µM (active).
